Bioassay records: PubChem, National Center for Advancing Translational Sciences (NCATS)
Rows were chosen to be rich in hits. Some 6.6% of all compounds tested hit in one or more screens of this group.
MCF10A rerep: A quantitative high throughput screen for small molecules that induce DNA re-replication in MCF 10a normal breast cells | MCF 10A DNA re-replication, Hoechst nuclear intensity, 48 h | Potency, µM (doses to about 46.1 µM), usual class: activators | 2.9% of 350,000 active; also: nearly all actives have a fitted effect of over 50% in size
RGS4 inh: Inhibitors of Regulator of G Protein Signaling (RGS) 4: qHTS; Regulator of G-protein signaling 4 (Homo sapiens), P49798; Transcreener GDP fluorescence polarization, RGS4-accelerated GTP hydrolysis; 0.039% of 390,000 active; Potency, µM (series often up to 114 µM), hits mostly inhibitors; also: nearly all actives have a fitted effect of over 75% in size
Target sequence (P49798 whole entry, looked up): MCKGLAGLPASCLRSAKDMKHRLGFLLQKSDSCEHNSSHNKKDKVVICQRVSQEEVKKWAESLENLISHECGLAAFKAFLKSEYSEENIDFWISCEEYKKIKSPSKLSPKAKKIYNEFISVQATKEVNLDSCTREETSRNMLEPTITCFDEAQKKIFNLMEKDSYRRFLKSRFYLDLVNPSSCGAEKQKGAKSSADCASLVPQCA
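MLSMR compounds (23 nl, pin-transferred) preincubated 10 min at room temperature with a 500nM (2x) first reagent, then RGS4 at 900nM (2x) plus Transcreener GDP mix added; fluorescence polarization (620/688 nm) read before and after 90 min at 30 °C.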
KB-3-1 tox: qHTS assay for MDR1-selective chemotherapeutics: Primary screen using the parental adenocarcinoma cell KB-3-1 | KB-3-1 viability, CellTiter-Glo ATP luminescence, 72 h | Potency, µM (titrated, usually from 46.1 µM), usual class: cytotoxic | 1.4% of 400,000 active | AID 1347075, 2019; also: nearly all actives have a fitted effect of over 60% in size
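Cytotoxicity measured as CellTiter-Glo luminescence after 72 h at 37 C. Compound titrations were pinned onto drug-naive KB-3-1 parental adenocarcinoma cells grown in DMEM with 10% FBS, and normalized data fitted to concentration-response curves.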
SW480 rereplic: A quantitative high throughput screen for small molecules that induce DNA re-replication in SW480 colon adenocarcinoma cells; SW480 DNA re-replication, Hoechst DNA content imaging, 48 h; Potency, µM (titrated, usually from 46.1 µM), most hits filed as activators; 1.8% of 340,000 active; AID 624297, 2012; also: nearly all actives have a fitted effect of over 55% in size
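SW480 cells exposed to compounds for 48 hr at 37 C, 5% CO2, then Hoechst-stained 40 min. Nuclear DNA content imaged by fluorescence scanning (405 nm excitation, 500-530 nm emission); re-replication scored as increased high-intensity nuclei.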
KB-V1 cytotox: qHTS assay for MDR1-selective chemotherapeutics: Primary screen using the drug-selected MDR subline cells KB-V1; KB-V1 MDR cells viability, CellTiter-Glo, 72 h; Potency, µM (titrated, usually from 46.1 µM), most hits filed as cytotoxic; 3.4% of 400,000 active; AID 1347076, 2019; also: nearly all actives have a fitted effect of over 60% in size
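KB-V1 cells (P-gp-expressing MDR subline of KB-3-1) in phenol-red-free DMEM with 10% FBS were exposed to library compounds over a concentration series for 72 h at 37 degrees C. Viability read by CellTiter-Glo luminescence; concentration-effect curves fitted after normalization.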
TSG101-PTAP inh: qHTS Assay for Iinhibitors of HIV-1 Budding by Blocking the Interaction of PTAP/TSG101 | 340,000 tested, under 10 active | Potency, µM (series often up to 115 µM), actives largely listed as inhibitors | Fluorescence polarization, FITC-PTAP peptide / Tsg101 binding; active = well fitted inhibition curve with a large enough effect in the main read-out, with a control signal flat, not every such curve was filed as active; inconclusive = small, poorly fitted or top-dose-only effect, or effect the other way, or a change in a side signal; inactive = no such curve, though single readings can be large or run the other way
Target sequence (Q99816 whole entry, looked up): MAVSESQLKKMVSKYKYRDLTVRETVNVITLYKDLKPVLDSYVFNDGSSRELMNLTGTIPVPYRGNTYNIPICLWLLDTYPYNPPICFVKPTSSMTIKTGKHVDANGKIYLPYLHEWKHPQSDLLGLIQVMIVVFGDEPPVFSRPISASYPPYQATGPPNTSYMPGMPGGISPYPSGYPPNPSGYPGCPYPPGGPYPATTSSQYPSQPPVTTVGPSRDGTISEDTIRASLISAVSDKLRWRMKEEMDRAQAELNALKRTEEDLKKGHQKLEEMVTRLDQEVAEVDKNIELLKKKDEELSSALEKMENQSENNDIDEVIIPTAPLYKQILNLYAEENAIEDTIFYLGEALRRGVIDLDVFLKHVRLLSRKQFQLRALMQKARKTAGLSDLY
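FP read-out: FITC-PTAP peptide, 50 nM final, binding Tsg101 binding domain, 10 uM final; 20 min, r.t.; 10 mM HEPES pH 7.5, 0.15 M NaCl, 0.01% Tween 20, 3 mM EDTA, 0.1 mM TCEP.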
Numbers stand for hits; - = inactive; ? = inconclusive; . = not tested or not shown; ! = not confirmed by another sample; [ ] = remark or other dose. Unless noted, calls follow the shape of the dose curve; as a rule, active = well fitted curve in the direction sought with a large enough effect; inconclusive = small, poorly fitted or top-dose-only effect, or another doubt; inactive = no such curve, though single readings can be large; an effect the other way counts as inactive or inconclusive.

SMILES	MCF10A rerep	RGS4 inh	KB-3-1 tox	SW480 rereplic	KB-V1 cytotox	TSG101-PTAP inh
CCN(CC)c1ccc(C(=C2C=CC(=[N+](CC)CC)C=C2)c2ccc(S(=O)(=O)O)cc2S(=O)(=O)[O-])cc1	-	?	11.6µM	-	?	-
COc1ccc(C(=O)/C=C/c2ccccc2)c(OC)c1	?	-	?	-	-	-
COc1ccccc1-n1cnnc1SCC(=O)c1cc(C)n(Cc2cccs2)c1C	-	-	-	-	16µM	-
CCOC(=O)c1cc(-c2ccc(OC)cc2)n(CCC(=O)NCc2ccccc2OC)c1C	.	-	-	.	-	.
O=[N+]([O-])c1ccc2c(c1)C=CC2	.	.	-	.	-	.
O=C(C[n+]1ccccc1Br)c1ccc(I)cc1	.	.	?	.	-	.
Cc1ccc(S(=O)(=O)c2cc3cc(Br)ccc3oc2=O)cc1	?	-	21µM	-	18µM	-
O=C(CSc1nnc(CNc2ccccc2)o1)N1CCCc2ccccc21	-	-	-	-	13µM	-
Cc1nc(-c2ccc(C(=O)Nc3ccccc3F)cc2)cs1	-	-	?	-	12µM	-
Cc1noc(C)c1S(=O)(=O)N1CCC(C(=O)Nc2ccc(OC(F)(F)F)cc2)CC1	16µM	-	-	-	-	-
COc1ccccc1CNC(=O)CSc1ncc(S(=O)(=O)c2ccc(C)c(Cl)c2)c(=O)[nH]1	.	-	-	.	-	.
Cc1ccc(-c2cc(C(=O)N/N=C/c3ccccc3)n[nH]2)o1	-	-	-	-	-	-
Cc1ccc(C(=O)OC(C)C(=O)NC2CCCCC2C)s1 (stereo not given)	-	-	-	-	20.6µM	-
Cc1nc(NCCc2ccccc2)c2oc3ccccc3c2n1	-[0.0737 µM]	-	?	-	23µM	-
CCCCCCC(=O)N(O)C1CC(=O)N(c2ccc(Cl)cc2)C1=O (stereo not given)	?	?	-	18µM	-	-
C=CCNC(=O)C1CC1(c1ccccc1)c1ccccc1 (stereo not given)	-	-	-	-	18.4µM	-
O=C(N/N=C/c1ccc(O)cc1O)c1ccc(CN2C(=O)c3cccc4cccc2c34)cc1	?	?	?	?	?	-
Cc1cccc(NC(=O)Cn2c(=O)n(CCc3ccccc3)c(=O)c3sc4ccccc4c32)c1	.	-	.	.	.	.
COc1ccc2c(c1)c(C(=O)N/N=C/c1ccc(Br)cc1)c(C)n2C	13µM	-	?	10µM	?	-
Cc1ccc(-n2nc(C(=O)Nc3ccc(Br)cc3C)c(=O)n(C)c2=O)cc1	.	-	-	.	?	.
CCOc1ccc(S(=O)(=O)Nc2cccc(C(=O)N3CCN(c4ccccn4)CC3)c2)cc1	.	.	-	.	?	.
COc1ccccc1-c1nnc(SCC(=O)c2c(N)n(C3CC3)c(=O)[nH]c2=O)o1	-	-	-	-	-	-
Cc1ccc(Cl)cc1N1CCN(c2nc3ccccc3c3nc(-c4cccnc4)nn23)CC1	.	-	-	.	?	.
CN(C)c1cccc(/C=C(\C#N)c2ccccc2)c1	?	-	5.8µM	?	?	-
O=C(Nc1cccc(Cl)c1)Nc1cc(S(=O)(=O)N2CCCCC2)ccc1Cl	6.5µM	-	?	?	?	-
SMILES	MCF10A rerep	RGS4 inh	KB-3-1 tox	SW480 rereplic	KB-V1 cytotox	TSG101-PTAP inh
COc1ccc(C(=O)Nc2ccc(C(=O)OCC(=O)c3ccccc3)cc2)cc1	-	-	-	-	-	-
CSc1nnc(C)c(/C=C/Nc2ccc(F)cc2)n1	?	-	-	-	?	-
COc1cc(CNCc2ccncc2)cc(Br)c1OCc1ccccc1F	-	-	4.11µM	-	3.66µM	-
COc1cc([N+](=O)[O-])cc(/C=N/NC(=O)c2ccc(NC(=O)c3ccc(C)cc3)cc2)c1O	-	-	5.17µM	?	-	-
COc1cc2c(=O)c(S(=O)(=O)c3ccc(C)cc3)cn(Cc3cccc(C)c3)c2cc1OC	.	-	-	.	-	.
COc1ccccc1-c1nnc(C2CCN(S(=O)(=O)c3ccccc3)CC2)o1	.	-	-	.	-	.
CCOC(=O)c1ccc(NC(=O)CCc2nc(-c3ccc(C)cc3)no2)cc1	14.6µM	-	-	-	-	-
CCCCN(C)CCCNC(=O)Cn1ncc2c3ccccc3n(Cc3cc(C)ccc3C)c2c1=O	.	-	.	.	.	.
CCOC(=O)C[C@H]1c2cc(C(F)(F)F)ccc2S(=O)(=O)N1Cc1ccccc1	-	-	-	-	10.3µM!	-
COC(=O)CSc1nc2ccccc2nc1SCC(=O)OC	23.1µM	-	-	18.4µM	-	-
CN(C)S(=O)(=O)c1ccc2nc(NC(=O)c3cccnc3)sc2c1	-	-	-	-	-	-
CSc1nc2c(c(-c3ccc(O)cc3)c1C#N)CCC2	26µM	-	?	-	-	-
Cc1ncc(CN2CCCC(C(=O)Nc3ccc(-c4cccc(F)c4)cc3)C2)n1C (stereo not given)	23µM	-	?	?	?	-
C=CCN(C(C(=O)OC)C(C)C)S(=O)(=O)C=C (stereo not given)	.	-	.	.	.	.
N#CC(c1ccccc1)C1CCN(Cc2ccccc2)CC1 (stereo not given)	-	-	-	-	20.6µM	-
CN1CCN(S(=O)(=O)c2ccc(NC(=O)Nc3cccc(Cl)c3)cc2)CC1	-	-	-	-	-	-
COC(=O)c1c(NC(=O)c2ccco2)sc2c1CCC2	?	-	-	-	-	-
CC(C)CNC(=O)N1[C@H](c2cccs2)[C@@H](C)C(=O)[C@@H](C)[C@@H]1c1cccs1	.	-	-	.	-	.
CC1=C(C(=O)OC(C)C)C(c2cccc([N+](=O)[O-])c2)C(C(=O)OC2CN(C(c3ccccc3)c3ccccc3)C2)=C(N)N1 (stereo not given)	21µM	.	.	?	.	.
COc1cccc(C(=O)Nc2ccc3c(cc2=O)[C@@H](NC(C)=O)CCc2cc(OC)c(OC)c(OC)c2-3)c1	5.8µM	-	2.9µM	7.3µM	-	-
COc1cccc(-n2c(SCC(=O)NCc3cccs3)nc3ccccc3c2=O)c1	?	-	-	-	-	-
COc1cccc(C(=O)N2CC(=O)Nc3ccc(C)cc3C2c2ccc(F)cc2)c1OC (stereo not given)	.	-	-	.	-	.
